PubChem BioAssay (NCI)
Compounds without any hit were thinned out: in the full panel of roughly 83,000, 20% have a hit.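 Interpretation: 100, growth as untreated; towards 0, rising growth inhibition; 0, no net growth; 0 to -100, cell death. Compounds scoring below 10 were considered active.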 Values without a mark were called inactive. The source made the active and inactive calls.

system: KM12 colon; test: NCI-60 one-dose screen, 48 h (100 = growth as untreated, 0 = no growth, -100 = all killed); details: 10 µM unless noted

| Compound | growth |
| --- | --- |
| Brc1ccc(-c2nc3ccccc3s2)cc1 | 97.3% |
| O=C1/C(=N\c2cc(=O)[nH]n2S(=O)(=O)c2ccccc2)Nc2ccccc21 | 99.4% |
| COc1ccc(/C=C/C(=O)/C=C/c2cc3ccccc3[nH]c2=O)cc1 | 27.6% |
| C/C=C/C/C=C/[C@H](C)C[C@H](O)[C@@H]1C[C@@H]2O[C@H]2/C=C/[C@@H]2OC(C)(C)O[C@H]2/C=C/C[C@H](C)CC(=O)O1 | 31.7% |
| COC1(OC)N=C(N)C2(C#N)C3(C(=O)Nc4ccccc43)C12C#N (configuration not stated) | 101% |
| C/C=C/C/C=C/[C@H](C)C[C@H](O)[C@@H]1C[C@@H]2O[C@H]2/C=C/[C@H](O)[C@@H](O)/C=C/C[C@H](C)CC(=O)O1 | 80.2% |
| COc1cc(-c2nc3c(c(C)nc4c3nnn4-c3ccccc3)c(=O)o2)cc(OC)c1OC | 110% |
| CCC(C)C1NC(=O)C(CC(C)C)NC(=O)C(C)NC(=O)C(C(C)C)NC(=O)C(CCCCN)NC(=O)C(CC(C)C)NC(=O)C(C(C)C)NC(=O)[C@H](C)NC(=O)C(C(C)CC)NC(=O)C(CCCN=C(N)N)NC(=O)C(CCCCN)NC(=O)C(CCCN=C(N)N)NC(=O)C(CCCCN)NC(=O)C([C@H](C)CC)NC(=O)C(CCCCN)NC1=O (some centres not stated) | -6.4% (active) |
| COc1ccc(-c2nc(SCC(C)C)nc(Nc3ccc(C(=O)O)cc3)c2C#N)cc1 | 91.8% |
| O=S(=O)(O)CCI | 114% |
| Nc1nc2c(c3cnccc13)C(c1cccc(Cl)c1)Cc1cnccc1-2 (configuration not stated) | 13.7% |
| Oc1ccccc1\C=N/N=C/C=C/c1ccccc1 | 92.8% |
| COC(=O)c1ccc2[nH]c(O)c(C(=Nc3ccc(N(C)C(=O)CN4CCN(C)CC4)cc3)c3ccc(N)cc3)c2c1 | 18.4% |
| CC(C)OC(=O)c1ccc2n1CCCc1cnc(Nc3ccccc3)nc1-2 | 52.8% |
| CC(=O)Nc1ccc(C(=O)/C=C/c2ccc(N(C)C)cc2)cc1 | 97.7% |
| CCOC(=O)C1=C(c2ccccc2)NC(=O)NC1CN1C(=O)c2ccccc2C1=O (configuration not stated) | 113% |
| CC/C(=N\Nc1nc2ccccc2n1C)c1ccccn1 | 18.5% |
| CCCCCCC(C)N(CC(C)(C)O)C(=O)c1ccc([N+](=O)[O-])cc1 (configuration not stated) | 103% |
| O=C1C(=O)c2ccccc2C(O)=C1CCCc1ccc(Oc2ccccc2)cc1 | 67.3% |

| Compound | growth |
| --- | --- |
| C=C[C@]1(C)C=C2C(=O)[C@@]3(O)OC[C@@]4(CCCC(C)(C)C43O)C2(O)C(O)C1 (some centres not stated) | 89.4% |
| COc1ccc(/C=C2\CCCC3=C2N=C2SC=NN2C3c2ccc(OC)c(OC)c2)cc1OC (configuration not stated) | 28.2% |
| CC(C)(C)c1ccc(OCCOC(=O)CBr)cc1 | 87.7% |
| c1cc(C2CCCCC2)ccc1OCCCCCCN1CCNCC1 | 6.42% (active) |
| CCOC(=O)c1c2c(cn1Cc1ccccc1)-c1oncc1CC2 | 104% |
| C/C(=N\Nc1cccc(Cl)n1)c1ccccn1 | 25.8% |
| CCCCN(CCCC)CCCNc1c2c(nc3ccc(Cl)cc13)CCCC2 | 99.7% |
| COc1ccc(Cn2cc3c(c2)-c2oncc2CC3)cc1OC | 5.46% (active) |
| C/C(=N\Nc1ccc(Cl)cn1)c1ccccn1 | 20% |
| NC(=O)c1c(Nc2ccccc2)nn2cc(-c3nc4ccccc4s3)c(N)nc12 | 99.5% |
| COC(=O)c1ccc2[nH]c(O)c(C(=Nc3ccc(N(C)C(=O)CN4CCN(C)CC4)cc3)c3cccc(OC)c3)c2c1 | 4.88% (active) |
| Cc1nc2c(nnn2-c2ccccc2)c2nc(-c3ccc(Cl)cc3)oc(=O)c12 | 113% |
| Clc1ccc(N/N=C(/c2ccccc2)c2ccccn2)nc1 | 43.2% |
| CCc1ccc(C(=Nc2ccc(N(C)C(=O)CN3CCN(C)CC3)cc2)c2c(O)[nH]c3ccc(C(=O)OC)cc23)cc1 | -60.8% (active) |
| Cc1ccc(C(C)C)c(OCc2ccc(C(=O)N/N=C/c3cccc(O)c3O)cc2)c1 | 36.1% |
| C/C(=N\Nc1ccc(Cl)cn1)c1ccc2ccccc2n1 | 20.2% |
| CCOC(=O)c1ccc2n1CCCc1cnc(NC(C)=O)nc1-2 | 109% |
| COC(=O)c1ccc2[nH]c(O)c(C(=Nc3ccc(N(C)C(=O)CN4CCN(C)CC4)cc3)c3ccc(C)cc3)c2c1 | -17.3% (active) |
